Source: PubChem BioAssay (several laboratories)
PP5 inh: inhibitors of human protein phosphatase 5 (PP5) | purified PP5c, OMFP substrate fluorescence | P53041 | AID 1987 | inhibition, % at 6.7 µM | 320,000 compounds, 0.18% hits;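 active = inhibition above the campaign's mean inhibition across all tested compounds plus 3 SD, cut at about 9.5% in these data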;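 note: 0% = DMSO only and 100% = 100 µM cantharidin control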
Calb FLC: C. albicans growth modulation with fluconazole | C. albicans CaCi-2 (fluconazole-resistant clinical isolate) + fluconazole, Alamar Blue growth, 48 h | growth inhibition, % (concentration not given with the values) | 300,000 compounds, 0.57% hits | AID 1979;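 active = growth inhibition above about 58% in most replicates, limit read from the data, passing the limit was not always enough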;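 note: all wells also contain fluconazole at 8 µg/ml as a sub-toxic cotreatment; 0% = median of DMSO wells and 100% = median of geldanamycin control wells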
Mdm2-MdmX inh: disrupts the human Mdm2-MdmX interaction; inhibition, % at 8 µM; SaOS-2 split-luciferase Mdm2/MdmX complementation, luminescence; 330,000 compounds, 3% hits;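 active = inhibition of at least 50% at 8 µM in the primary screen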
PP1 counter: blocks human PP1-alpha phosphatase, a PP5 counter-screen | P62136 | purified PP1alpha, OMFP fluorescence | inhibition, % at 6.7 µM | 320,000 compounds, 0.9% hits | AID 2235;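 active = inhibition above the mean inhibition of all tested compounds plus 3 SD, computed separately for each screening campaign, cut at about 15% in these data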
Target sequence (P62136 whole entry, looked up): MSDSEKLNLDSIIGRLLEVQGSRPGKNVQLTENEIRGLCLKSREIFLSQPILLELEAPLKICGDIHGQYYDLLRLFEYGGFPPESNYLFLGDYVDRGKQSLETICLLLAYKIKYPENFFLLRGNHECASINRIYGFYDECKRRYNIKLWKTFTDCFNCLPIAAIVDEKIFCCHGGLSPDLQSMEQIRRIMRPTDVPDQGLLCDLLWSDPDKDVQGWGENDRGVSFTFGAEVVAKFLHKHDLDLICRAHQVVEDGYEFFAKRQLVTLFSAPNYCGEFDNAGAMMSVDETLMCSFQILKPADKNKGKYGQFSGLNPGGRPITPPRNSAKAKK
Beta apoptosis: beta cell apoptosis inhibition. INS-1E cytokine-induced death, ATP luminescence, 48 h; percent of positive-control rescue, neutral wells zero. protection from apoptosis, % (test concentration not listed). 300,000 compounds, 0.8% hits. AID 435005;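 active = Every replicate reaches about 75%, or at least half do and their mean reaches it too, limit read from the data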;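 note: 0% = cytokine-treated negative control wells and 100% = positive control rescue; higher means more ATP so stronger rescue from cytokine killing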
CSC inhib: blocks cancer stem cells; AID 2717; 300,000 compounds, 1.1% hits; inhibition, % at 7.5 µM; cancer stem cell-like cells viability, luminescence; in the data active = inhibition above about 75%; tested in HMLE shEcad cells
* = called active by the depositor; ? = inconclusive; nt = not tested or not shown. An excerpt weighted towards active compounds, which were near 4.9% of everything screened.

SMILES	PP5 inh	Calb FLC	Mdm2-MdmX inh	PP1 counter	Beta apoptosis	CSC inhib
COc1ccc(-n2c(-c3ccc(Cl)cc3)c[n+]3c2CCc2ccccc2-3)cc1	3	108*	18	-1	110*	-1
O=C(CCCCCNc1nc(=S)[nH]c2ccccc12)NCc1ccccc1Cl	0	-6	-4	1	20	-1
CN(CC(=O)Nc1ccc(OC(F)(F)F)cc1)S(=O)(=O)c1cnc[nH]1	3	-1	-16	8	0	-13
Cc1cccc(NC(=O)CSc2nc3[nH]ncc3c(=O)n2-c2ccccc2)c1	0	3	22	-1	-7	4
Cc1cccc(-c2oc3ccccc3c2C#CCCO)c1	5	-11	13	1	-4	89*
CCN1CCN(CCOc2ccc(Cl)cc2)CC1	-2	-3	-10	-3	-1	-4
CCn1c(C)nc2cc(C(=O)N/N=C/c3cccc(OC)c3O)ccc21	2	108*	35	2	nt	109*
COc1ccc(CNC(=O)Nc2ccc3c(c2)N(C)C(=O)CS3)cc1	2	-3	2	2	10	nt
CC(C)(C)c1nnc(NC(=O)CCS(=O)(=O)c2ccccc2)s1	-2	93*	26	-2	nt	0
N#CCC(=O)Nc1ccc(C(=O)NCCC(c2ccccc2)c2ccccc2)cc1	3	-4	9	16*	4	-3
O=Cc1cc(N=Nc2cccc(C(=O)O)c2)ccc1O	2	-20	13	4	18	22
CC1CCCN(S(=O)(=O)c2ccc(NC(=O)CNC3CCCC3)cc2)C1 (configuration not stated)	2	-16	23	2	-3	40
O=C(Nc1nnc(-c2ccccc2)o1)c1cccc(N2C(=O)CCC2=O)c1	-4	100*	0	7	nt	-1
Cc1cccc(C)c1OCC(=O)NC1CC1	3	13	5	0	-9	-2
O=[N+]([O-])c1ccc2c(OCc3nnc(-c4ccccc4Br)o3)ncnc2c1	1	8	7	3	2	26
CCCOc1ccc(C(=O)Nc2nc(C)c(Cc3ccc4c(c3)OCO4)s2)cc1	3	9	48	-2	33	49
O=C(NC(=S)Nc1nc2c(s1)CCCC2)c1ccc(C(=O)c2ccccc2)cc1	3	0	4	0	10	57
CC(=O)Nc1ccc(NC(=O)CCCN2C(=O)c3ccccc3C2=O)cc1	1	108*	17	-5	-1	-19
Nc1ccccc1C(=O)Nc1cccc(C(=O)O)c1	0	-14	22	0	1	-7
O=C(Nc1ccc([N+](=O)[O-])cc1)Nc1ccc(OC(F)F)c(Cl)c1	9	nt	nt	17*	132*	103*
Cc1nc(SCc2ccc(Cl)c(Cl)c2)ncc1C(=O)O	3	90*	1	1	3	27
O=C(O)c1cnc(-c2ccccc2)nc1Sc1ccccc1Cl	-1	96*	13	5	7	19
CCCn1c(=O)c2c(nc3n2CCCN3CCc2ccccc2)n(C)c1=O	2	-1	6	0	5	13
Cc1ccsc1/C=N/NC(=O)c1ccc([N+](=O)[O-])cc1	1	-16	-8	-2	24	-4
CC1CCc2sc(C(=O)OCC(=O)NCc3ccc(F)cc3)cc2C1 (configuration not stated)	4	-8	41	5	-2	23
SMILES	PP5 inh	Calb FLC	Mdm2-MdmX inh	PP1 counter	Beta apoptosis	CSC inhib
O=C(/C=C/c1ccc2c(c1)OCO2)NCCSCc1cccc(Cl)c1	1	-56	16	3	0	102*
CN1CCN(C(=O)C2CCCN(S(=O)(=O)c3ccc(Cl)cc3)C2)CC1 (configuration not stated)	2	-8	-10	5	1	-3
COc1ccc(C(=O)Nc2ccccc2C(=O)N/N=C/c2ccccn2)cc1OC	-2	-2	32	-3	95*	15
Cc1ccc(C)c(OCCCN2CCNCC2)c1	3	3	14	-1	-12	-8
COc1cccc(C(=O)C(C#N)=C(SC)SC)c1	0	-2	34	-4	36	83*
CCN(CC)c1ccc2cc(S(=O)(=O)c3ccc(C)cc3)c(=O)oc2c1	0	101*	19	1	9	99*
COc1ccc(NC(=O)c2ccccc2F)cc1Cl	0	3	-41	-5	-5	0
CCC1(c2ccccc2)NC(=S)N(c2ccc(C)cc2)N1 (configuration not stated)	-2	106*	-21	-1	-1	nt
O=C(Nc1nc(-c2cc(Cl)sc2Cl)cs1)c1cccs1	4	6	23	0	15	112*
Cc1ccc(-c2nc(-c3cccnc3)no2)c(C)c1	4	95*	-167	0	-1	-6
CC(=O)c1c(C)oc2ccc(N(C(C)=O)S(=O)(=O)c3cccc4cccnc34)cc12	-1	-6	34	-1	104*	4
O=C(COS(=O)c1ccccc1)Nc1cc(Cl)ccc1N1CCOCC1 (configuration not stated)	0	64*	16	-2	1	-1
CCOC(=O)c1sc(=NC(=O)c2ccco2)n(C)c1C	-2	106*	-57	-1	2	-3
Cc1ccc(OCC(=O)Nc2c3c(nn2C(C)(C)C)CS(=O)(=O)C3)cc1	1	1	3	-1	2	-25
COc1ccc2[nH]c(C)cc(=O)c2c1	-3	?	17	-2	-1	-1
CCOC(=O)c1[nH]c(CN2CCN(c3ccc(OC)cc3)CC2)c(C(=O)OCC)c1C	0	0	0	0	8	2
CCN(CC)CCCNC(=O)c1cc2c(Cl)nc3ccccc3c2s1	2	-16	-9	1	14	77*
C/C(=N\N=C(/N)SC1CC(=O)N(c2ccc(Cl)c(Cl)c2)C1=O)c1cccs1 (configuration not stated)	6	?	17	1	0	79*
O=C(/C=C/c1ccc(F)cc1)c1ccccc1Br	2	-16	35	2	-11	108*
